The values below come from PubChem BioAssay (EPA / NIEHS).

Results filed as inconclusive are left out. Active and inactive are the calls of the source. How the source made its calls: active means hit-call score of the fitted dose curve at least 0.9, where 1 is the maximum; inconclusive means response in the unintended direction; inactive means score below 0.9.

Sequence of human RAR-related Orphan Receptor gamma (RORg), RORC (gene 6097) (P51449 whole entry, looked up, the tested form may be a part): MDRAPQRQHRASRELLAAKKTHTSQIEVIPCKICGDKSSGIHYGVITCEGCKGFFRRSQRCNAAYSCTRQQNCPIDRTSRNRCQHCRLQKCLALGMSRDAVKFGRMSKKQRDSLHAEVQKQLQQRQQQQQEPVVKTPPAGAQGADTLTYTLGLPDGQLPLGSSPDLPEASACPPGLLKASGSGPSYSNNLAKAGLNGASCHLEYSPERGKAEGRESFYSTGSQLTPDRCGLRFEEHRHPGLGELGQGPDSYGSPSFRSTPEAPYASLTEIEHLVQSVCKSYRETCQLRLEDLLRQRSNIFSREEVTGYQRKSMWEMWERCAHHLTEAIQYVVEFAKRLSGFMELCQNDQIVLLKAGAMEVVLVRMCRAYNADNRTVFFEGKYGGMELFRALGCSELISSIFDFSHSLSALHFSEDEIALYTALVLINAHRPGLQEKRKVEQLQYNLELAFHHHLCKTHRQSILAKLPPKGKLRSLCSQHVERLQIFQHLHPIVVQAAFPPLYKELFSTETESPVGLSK

The target of this assay is human RAR-related Orphan Receptor gamma (RORg), RORC (gene 6097) (UniProt P51449). In words: ATG_RORg_TRANS: Attagene TRANS-FACTORIAL HepG2 Assay for human RAR-related Orphan Receptor gamma (RORg) (AID 2283011). The method in brief:
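HepG2 cells transiently transfected with GAL4-UAS reporter units and chimeric RORg-Gal4 construct; after 24 h chemical exposure, reporter mRNA measured by RT-PCR with fluorescent capillary electrophoresis, gain of signal fitted against DMSO.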
`COc1ccc(OC)c(N=Nc2c(O)ccc3ccccc23)c1`: the result was inactive.

Consider `Oc1c(Cl)cc(Cl)c(Cl)c1Cc1c(O)c(Cl)cc(Cl)c1Cl`, for which the result was inactive.

As to `CN(c1nccc(=O)[nH]1)C1CCN(c2nc3ccccc3n2Cc2ccc(F)cc2)CC1`, the compound was called inactive.

On to `O=C(c1ccccc1)C(O)c1ccccc1` (stereo not given), for which the result was inactive.

Turning to `CN(C)C(=S)SC(=S)N(C)C`, the compound was classed as inactive.

For `CCN(CCN)c1cccc(C)c1`, the call was inactive.

On to `CS(C)=O`, for which the outcome was inactive.

With `CCCCCCCCCCCCCC(=O)OCC(O)CO` (stereo not given), the result was inactive.

Regarding `COC(=O)c1cccnc1`, the result was inactive.

`C=CC(C)C#N` (stereo not given): the compound was called inactive.

`CCCC[P+](CCCC)(CCCC)CCCC`: the call was inactive.

For the compound `C=CC(=C)CCCC(C)(C)OC(C)=O`, the call was inactive.

As for `Brc1ccc(Br)c(Br)c1`, the call was inactive.

In the case of `O=C(O)c1cc(C(=O)O)cc([N+](=O)[O-])c1`, the outcome was inactive.

Regarding `COc1ccccc1N=Nc1c(S(=O)(=O)O)cc2cc(S(=O)(=O)O)cc(NC(C)=O)c2c1O`, the compound was classed as inactive.

Consider `CC(C)CC(C)CC(O)CC(C)C` (stereo not given), for which the call was inactive.

As to `CC(=O)C1(C)CC2=C(CCCC2(C)C)CC1C` (stereo not given), the result was inactive.

Take `OCCCCC(O)CO` (stereo not given): the compound was classed as inactive.

Turning to `CC(C)CCCCCCCCCCCCCCC(=O)O`, the compound was classed as inactive.

On to `O=CCc1ccccc1`, for which the outcome was inactive.

As to `Cc1cc(CCC(=O)OCCOCCOCCOC(=O)CCc2cc(C)c(O)c(C(C)(C)C)c2)cc(C(C)(C)C)c1O`, the compound was called inactive.

For `CC(=O)O[C@@H]1C[C@@H]2CC[C@@]1(C)C2(C)C`, the outcome was inactive.

On to `Nc1ccn([C@H]2CS[C@@H](CO)O2)c(=O)n1`, for which the outcome was inactive.

Take `c1ccc(Oc2ccccc2)cc1`: the result was inactive.

On to `Cc1c(C2(c3cc(Br)c(O)c(Br)c3C)OS(=O)(=O)c3ccccc32)cc(Br)c(O)c1Br`, for which the call was inactive.
